Screening data deposited in PubChem by National Center for Advancing Translational Sciences (NCATS).
The sample as a whole holds a higher share of hits than the screen did.
HT1080 IDH1KD tx – qHTS for induction of synthetic lethality in tumor cells producing 2HG: qHTS for the HT-1080-IDH1KD cell line | Potency, µM (titrated, usually from 46.1 µM), most hits filed as cytotoxic | actives 2% (n = 360,000) | HT-1080 IDH1 knockdown viability, ATP luminescence, 48 h | AID 686971, 2013
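Viability of IDH1-knockdown HT-1080 fibrosarcoma cells was assessed by CellTiter-Glo after 48 h at 37 °C with titrated compound; concentration-effect curves were classified by fit quality and response size.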
IL-1B inflam inh – qHTS for Inhibitors of Inflammasome Signaling: IL-1-beta AlphaLISA Primary Screen; THP-1 LPS/ATP IL-1B secretion, AlphaLISA, 16 h; active compounds read low; activity change, % at 57.5 µM; actives 4.7% (n = 360,000); AID 743279, 2014; in the data active = activity change below about -50%; inconclusive = mostly about -30% to -49%
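Secreted IL-1B measured by AlphaLISA bead assay after 16 h compound exposure of THP-1 cells; compounds (final up to 57.5 uM) added 1 h before LPS (250 ng/mL) and ATP (1.25 mM) stimulation; lower signal means less secretion.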
ALOX12 inh – Primary qHTS assay for inhibitors of human arachidonate 12S-lipoxygenase (ALOX12): Round 2 | actives 1.1% (n = 580,000) | AID 1671190, 2021 | Potency, µM (highest dose often 108 µM), hits mostly inhibitors | Polyunsaturated fatty acid lipoxygenase ALOX12 (Homo sapiens), P18054 | purified 12hLO, xylenol orange hydroperoxide absorbance
Target sequence (P18054 whole entry, looked up): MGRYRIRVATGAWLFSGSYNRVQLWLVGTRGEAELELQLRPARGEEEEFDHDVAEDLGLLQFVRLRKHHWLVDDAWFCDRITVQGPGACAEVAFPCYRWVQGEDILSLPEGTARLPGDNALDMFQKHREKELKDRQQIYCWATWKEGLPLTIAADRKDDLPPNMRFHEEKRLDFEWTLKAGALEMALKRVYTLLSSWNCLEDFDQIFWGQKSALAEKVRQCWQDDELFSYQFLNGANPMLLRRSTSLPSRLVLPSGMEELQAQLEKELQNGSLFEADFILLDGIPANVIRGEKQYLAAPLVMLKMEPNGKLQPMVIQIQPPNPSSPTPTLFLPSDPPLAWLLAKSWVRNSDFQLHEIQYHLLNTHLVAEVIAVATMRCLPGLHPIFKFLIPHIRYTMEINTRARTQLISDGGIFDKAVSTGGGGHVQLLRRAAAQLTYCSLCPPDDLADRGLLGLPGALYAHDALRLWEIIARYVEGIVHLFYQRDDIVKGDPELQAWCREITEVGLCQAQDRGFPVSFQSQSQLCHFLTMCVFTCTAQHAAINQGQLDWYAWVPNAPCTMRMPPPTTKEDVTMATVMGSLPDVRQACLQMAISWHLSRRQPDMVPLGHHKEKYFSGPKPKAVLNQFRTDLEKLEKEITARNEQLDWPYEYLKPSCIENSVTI
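Purified human 12hLO at 150 nM in 25 mM Hepes, 0.01% Triton X-100, pH 7.0, preincubated 15 min at room temperature with compound. Reaction started with 40 uM arachidonic acid, 30 min at room temperature. Hydroperoxide measured by Fe-xylenol orange, 573/405 nm absorbance ratio.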
DT40 TDP1 CPT – qHTS for Inhibitors of human tyrosyl-DNA phosphodiesterase 1 (TDP1): qHTS in cells in presence of CPT; actives 12% (n = 420,000); chicken DT40 Tdp1-/-;hTDP1 cells + 20 nM CPT, ATP luminescence, 48 h; Potency, µM (doses to about 46.2 µM), most hits filed as inhibitors; note: nearly all actives have a fitted effect of over 55% in size
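Cell growth measured by CellTiter-Glo luminescence after a minimum 48 h, 37 C compound exposure with 20 nM CPT in Tdp1-knockout DT40 cells stably expressing hTDP1, seeded 400/well; qHTS titration format.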
TDP1 cell noCPT – qHTS for Inhibitors of human tyrosyl-DNA phosphodiesterase 1 (TDP1): qHTS in cells in absence of CPT; DT40 Tdp1-/- hTDP1 cells, no CPT, ATP luminescence, 48 h; AID 686978, 2013; actives 15% (n = 420,000); Potency, µM (doses to about 46.2 µM), usual class: inhibitors; note: nearly all actives have a fitted effect of over 55% in size
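Cells were dispensed at 400 per well, compounds added by pin tool, plates incubated ≥48 hr at 37 °C, then CellTiter-Glo added for 30 min at room temperature before luminescence reading. Line: DT40 Tdp1-/- complemented with hTDP1; camptothecin omitted.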
HT1080NT lethal – qHTS for induction of synthetic lethality in tumor cells producing 2HG: qHTS for the HT-1080-NT fibrosarcoma cell line | HT-1080-NT fibrosarcoma viability, CellTiter-Glo ATP luminescence, 48 h | Potency, µM (highest dose often 46.1 µM), hits mostly cytotoxic | actives 1.6% (n = 360,000) | AID 686970, 2013;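 note: NT is the 2HG producing partner of a matched IDH1 knockdown line; nearly all actives have a fitted effect of over 55% in size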
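Viability by CellTiter-Glo luminescence after 48 h compound exposure at 37C of HT-1080-NT cells (750/well, RPMI, 5% FBS). % activity scaled between DMSO wells and medium-only wells, then curve-fitted and categorized by curve class.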
A number is an active result; . = inactive; ? = inconclusive; / = not tested or not shown; ! = not active in a repeat. Unless noted, calls come from the whole dose curve; as a rule, active = well fitted curve in the direction sought with a large enough effect; inconclusive = small, poorly fitted or top-dose-only effect, or another doubt; inactive = no such curve, though single readings can be large; an effect the other way counts as inactive or inconclusive.

SMILES	HT1080 IDH1KD tx	IL-1B inflam inh	ALOX12 inh	DT40 TDP1 CPT	TDP1 cell noCPT	HT1080NT lethal
C=C[C@H]1CN2CC[C@H]1C[C@@H]2CNC(=O)COc1ccccc1	/	/	.	/	/	/
CCCCOc1ccc(C(=O)NCC(=O)N2CCN(C/C=C/c3ccccc3)CC2)cc1	.	.	.	?	16µM	.
O=c1cc[se]c2ccccc12	/	/	.	/	/	/
COc1ccc(-c2cc([C@H]3CN4CC[C@H]3C[C@@H]4CNS(=O)(=O)c3ccc(Cl)cc3)n(C)n2)cc1OC	/	/	.	/	/	/
CC1CC(C)CC(C)C(O)C(C#N)=CC=CCC(C2CCCC2C(=O)O)OC(=O)CC(O)C(C)C1 (stereo not drawn)	0.18µM	-103	.	0.0082µM	0.1µM	0.0092µM
CC1Cc2ccccc2N1Cc1cccc(S(=O)(=O)N(C)C)c1 (stereo not drawn)	.	.	.	?	?	.
O=C(Cc1cccc(F)c1)N1CCC2(CC1)NCc1ccccc1-n1ccnc12	/	/	.	/	/	/
Cc1noc(-c2ccc(N3CC4CC(C3)c3cccc(=O)n3C4)nc2)n1 (stereo not drawn)	/	/	.	/	/	/
COc1ccc(CCN(C)Cc2cc(C(C)(C)C)c(O)c(C(C)(C)C)c2)cc1OC	/	/	7.9µM	/	/	/
OC[C@@H]1[C@@H](O)[C@H](O)[C@H]2[C@@H](O)CCN21	/	/	.	/	/	/
COC(=O)[C@@H]1C[C@H]1[C@@H](NP(=O)(c1ccccc1)c1ccccc1)c1ccccc1	.	.	.	20.6µM	?	.
COC1CN(c2cccc(F)c2)C12CCNCC2 (stereo not drawn)	/	/	.	/	/	/
Cc1cccc(C)c1Oc1nc(-c2ccccc2)ncc1S(=O)(=O)c1ccccc1	.	.	.	?	18.4µM	.
CCOC(=O)Cc1csc(NC(=O)c2c(O)c3ccccc3n(CCC(C)C)c2=O)n1	.	.	.	4.11µM	4.61µM	.
O=C1CN=C(c2cc([N+](=O)[O-])ccc2Cl)c2cc([N+](=O)[O-])ccc2N1	.	.	.	.	.	.
CCOc1ccccc1NC(=O)c1cccn(Cc2ccccc2C)c1=O	/	/	.	.	.	/
O=C1NC(=O)C(=CN2CCc3ccccc32)C(=O)N1	.	.	.	?	.	.
CN(Cc1ccccc1)C[C@H]1CN2CC[C@H]1C[C@@H]2CNC(=S)Nc1ccc(N(C)C)cc1	/	/	.	/	/	/
Cc1ccccc1N1CCN(Cc2c[nH]c3ccccc23)CC1	1.3µM	?	?	3.7µM	6.5µM	?
CC(C)c1ccc(Oc2cccc3c2S(=O)(=O)N(C2CCCC2)CC(COCc2ccccc2)O3)cc1 (stereo not drawn)	.	.	.	10.3µM	9.2µM	.
O=C(Cc1ccc(S(=O)(=O)N2CCCC2)s1)N1CCN(c2ccc(F)cc2)CC1	.	.	.	?	?	.
CC(=O)OC1C(=O)[C@]2(C)C(O)CC3OC[C@]3(OC(C)=O)C2[C@@H](OC(=O)c2ccccc2)[C@]2(O)CC(O)C(C)=C1C2(C)C (stereo partly drawn)	/	/	/	?	3.66µM	/
O=C(O)c1cc(Cl)c(O)c(Cl)c1	/	/	.	/	/	/
O=C(N/N=C/c1c(O)n(C2CCCCC2)c(=S)[nH]c1=O)c1ccccc1	.	.	?	?	?	?
Cc1ccc(S(=O)(=O)Oc2ccccc2C=C2C(=O)NC(=O)NC2=O)cc1	.	-55	?	.	.	.
SMILES	HT1080 IDH1KD tx	IL-1B inflam inh	ALOX12 inh	DT40 TDP1 CPT	TDP1 cell noCPT	HT1080NT lethal
Nc1ccc(CCN2CCN(c3cccc(C(F)(F)F)c3)CC2)cc1	.	.	.	?	23µM	.
Cc1cccc(CN2CCN(Cc3ccc(Cl)cc3)CC2)c1	.	?	?	?	20.6µM	.
CC(C)[C@H]1CC2C3CC=C4C[C@@H](O)CC[C@]4(C)C3CC[C@]2(C)[C@H]1O (stereo partly drawn)	.	.	.	.	?	.
O=C(c1cc(C(=O)NCc2ccccc2)c(=O)n(Cc2ccccc2)c1)c1cc(Cl)ccc1O	.	.	?	7.3µM	8.2µM	.
O=[N+]([O-])c1ccc(N2CCCCC2)c2ncccc12	.	.	.	.	?	.
COc1cc(OC)c(NS(=O)(=O)c2cc(-c3cnc(C4CC4)o3)ccc2C)cc1Cl	/	/	.	13µM	6.5µM	/
CC/C(=N\Nc1cccc2ccccc12)c1c(O)[nH]c(=O)[nH]c1=O	.	.	?	5.17µM	5.8µM	.
Cc1[nH]c2ccccc2c1C(=O)C(C)NC(C)c1ccc(F)c(F)c1 (stereo not drawn)	/	/	.	/	/	/
O=C(COc1ccccc1)N1CCN(C/C=C/c2ccccc2)CC1	.	.	.	16µM	21µM	.
O=C(Cc1ccccc1Cl)N1CCN(C2CCN(CCc3ccccc3)C2=O)CC1 (stereo not drawn)	/	/	.	/	/	/
CCCOP(=O)(OCCC)C(Nc1ccc(C(C)C)cc1)c1ccc([N+](=O)[O-])cc1 (stereo not drawn)	?	?	.	?	16µM	?
CCCNC(=O)c1cc2c(c(-c3cccc(-c4cc5ccccc5o4)c3)n1)[C@H](CCO)N(C(=O)NC(C)C)C2	?	-72	.	8.2µM	12µM	?
CCC(CC)c1cc([C@H]2CN3CC[C@H]2C[C@@H]3CO)nc(-c2ccncc2)n1	/	/	.	/	/	/
CC1=Nc2ccccc2/C1=C/c1c(O)n(C)c(=O)[nH]c1=O	.	-103	?	?	?	.
COc1ccc(CC(=O)N2CCC3(C2)C(=O)Nc2ccc(OC)cc23)c(Cl)c1 (stereo not drawn)	/	/	.	/	/	/
Cc1ccc2c(c1)c(C1=c3ccccc3=NC1=O)c(O)n2C	.	.	.	4.61µM	2.06µM	.
COc1ccc(C(=O)Nc2ccc(-c3cc(C(F)(F)F)nn3-c3ccccc3)cc2)cc1OC	/	/	.	18.4µM	13µM	/
NC[C@H](CS(=O)(=O)O)c1ccc(Cl)cc1	/	/	.	.	.	/
